# Several values for one entry are separate records, joined by “and”; a condition that tells them apart may be missing. Equal entries are not always repeated. Where two headings read alike, the source gives them in different places.
# Columns and labels:
# PRKCI = conditions: concentration: 1 μM, replicates: in singlicate, n = 1
# PRKCQ = conditions: concentration: 1 μM, replicates: in singlicate, n = 1
# PRKD1 = conditions: concentration: 1 μM, replicates: in singlicate, n = 1
# PRKD2 = conditions: concentration: 1 μM, replicates: in singlicate, n = 1
# PRKD3 = conditions: concentration: 1 μM, replicates: in singlicate, n = 1
# PRKG1 = conditions: concentration: 1 μM, replicates: in singlicate, n = 1
# PRKG2 = conditions: concentration: 1 μM, replicates: in singlicate, n = 1
# PRKR = system: T1, PRKR; conditions: concentration: 1 μM, replicates: in singlicate, n = 1
# T1 construct: gene EIF2AK2
# PRKX = conditions: concentration: 1 μM, replicates: in singlicate; n = 1
# PRP4 = conditions: concentration: 1 μM, replicates: in singlicate, n = 1
# PYK2 = system: T2, PYK2; conditions: concentration: 1 μM, replicates: in singlicate, n = 1
# T2 construct: gene PTK2B
# QSK = conditions: concentration: 1 μM, replicates: in singlicate; n = 1
# RAF1 = conditions: concentration: 1 μM, replicates: in singlicate, n = 1
# RET = conditions: concentration: 1 μM, replicates: in singlicate, n = 1
# RIOK1 = conditions: concentration: 1 μM, replicates: in singlicate, n = 1
# RIOK2 = conditions: concentration: 1 μM, replicates: in singlicate; n = 1
# RIOK3 = conditions: concentration: 1 μM, replicates: in singlicate, n = 1
# RIPK1 = conditions: concentration: 1 μM, replicates: in singlicate, n = 1
# RIPK2 = conditions: concentration: 1 μM, replicates: in singlicate, n = 1
# RIPK4 = conditions: concentration: 1 μM, replicates: in singlicate, n = 1
# 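Also: KINOMEscan kinase panel screen.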
compound,measurement,setting,value
O=C(NCCNc1ccnc(Nc2ccc(F)cc2)n1)Nc1ccccc1F [GSK1379880],%Inh,PRKCI,25%
same,%Inh,PRKCQ,0%
same,%Inh,PRKD1,0%
same,%Inh,PRKD2,0%
same,%Inh,PRKD3,0%
same,%Inh,PRKG1,0%
same,%Inh,PRKG2,0%
same,%Inh,PRKR,0%
same,%Inh,PRKX,9%
same,%Inh,PRP4,21%
same,%Inh,PYK2,16%
same,%Inh,QSK,0%
same,%Inh,RAF1,22%
same,%Inh,RET,5%
same,%Inh,RIOK1,17%
same,%Inh,RIOK2,5%
same,%Inh,RIOK3,0%
same,%Inh,RIPK1,0%
same,%Inh,RIPK2,1%
same,%Inh,RIPK4,11%
Cc1c2ccc(N(C)c3ccnc(Nc4cccc(S(N)(=O)=O)c4)n3)cc2nn1Cc1ccccc1.Cl.Cl [GW787226],%Inh,PRKCI,0%
same,%Inh,PRKCQ,0%
same,%Inh,PRKD1,0%
same,%Inh,PRKD2,0%
same,%Inh,PRKD3,0%
same,%Inh,PRKG1,0%
same,%Inh,PRKG2,0%
same,%Inh,PRKR,0%
same,%Inh,PRKX,0%
same,%Inh,PRP4,0%
same,%Inh,PYK2,9%
same,%Inh,QSK,0%
same,%Inh,RAF1,94.5%
same,%Inh,RET,99.9%
same,%Inh,RIOK1,0%
same,%Inh,RIOK2,15%
same,%Inh,RIOK3,0%
same,%Inh,RIPK1,36%
same,%Inh,RIPK2,95.9%
same,%Inh,RIPK4,0%
O=C1Cc2cc(Nc3nc(NCc4cccc(S(=O)(=O)C(F)(F)F)c4)ncc3C(F)(F)F)ccc2N1,%Inh,PRKCI,0%
same,%Inh,PRKCQ,4%
same,%Inh,PRKD1,16%
same,%Inh,PRKD2,0%
same,%Inh,PRKD3,26%
same,%Inh,PRKG1,0%
same,%Inh,PRKG2,1%
same,%Inh,PRKR,0%
same,%Inh,PRKX,0%
same,%Inh,PRP4,10%
same,%Inh,PYK2,6%
same,%Inh,QSK,0%
same,%Inh,RAF1,0%
same,%Inh,RET,5%
same,%Inh,RIOK1,0%
same,%Inh,RIOK2,35%
same,%Inh,RIOK3,0%
same,%Inh,RIPK1,2%
same,%Inh,RIPK2,0%
same,%Inh,RIPK4,0%
COCCNC(=O)c1ccc(-c2cc(C(=O)NC3CC3)cc(F)c2C)cc1 [GW868318],%Inh,PRKCI,9%
same,%Inh,PRKCQ,2%
same,%Inh,PRKD1,2%
same,%Inh,PRKD2,0%
same,%Inh,PRKD3,0%
same,%Inh,PRKG1,7%
same,%Inh,PRKG2,27%
same,%Inh,PRKR,4%
same,%Inh,PRKX,0%
same,%Inh,PRP4,0%
same,%Inh,PYK2,4%
same,%Inh,QSK,26%
same,%Inh,RAF1,7%
same,%Inh,RET,0%
same,%Inh,RIOK1,0%
same,%Inh,RIOK2,7%
same,%Inh,RIOK3,0%
same,%Inh,RIPK1,0%
same,%Inh,RIPK2,8%
same,%Inh,RIPK4,47%
Fc1ccc(-c2ncn(CCCN3CCOCC3)c2-c2cccnc2)cc1 [SB-211743],%Inh,PRKCI,23%
same,%Inh,PRKCQ,0%
same,%Inh,PRKD1,0%
same,%Inh,PRKD2,6%
same,%Inh,PRKD3,0%
same,%Inh,PRKG1,35%
same,%Inh,PRKG2,0%
same,%Inh,PRKR,0%
same,%Inh,PRKX,0%
same,%Inh,PRP4,0%
same,%Inh,PYK2,0%
same,%Inh,QSK,0%
same,%Inh,RAF1,9%
same,%Inh,RET,3%
same,%Inh,RIOK1,17%
same,%Inh,RIOK2,53%
same,%Inh,RIOK3,0%
same,%Inh,RIPK1,0%
same,%Inh,RIPK2,0%
same,%Inh,RIPK4,4%
COc1ccc(Nc2nccc(N3CCC(NC(=O)Nc4cc(C)ccc4C)C3)n2)cc1 (centres unmarked) [GSK1379741],%Inh,PRKCI,7%
same,%Inh,PRKCQ,22%
same,%Inh,PRKD1,0%
same,%Inh,PRKD2,0%
same,%Inh,PRKD3,4%
same,%Inh,PRKG1,0%
same,%Inh,PRKG2,0%
same,%Inh,PRKR,0%
same,%Inh,PRKX,6%
same,%Inh,PRP4,22%
same,%Inh,PYK2,7%
same,%Inh,QSK,1%
same,%Inh,RAF1,13%
same,%Inh,RET,52%
same,%Inh,RIOK1,25%
same,%Inh,RIOK2,0%
same,%Inh,RIOK3,0%
same,%Inh,RIPK1,0%
same,%Inh,RIPK2,14%
same,%Inh,RIPK4,8%
Cl.Cl.Cl.Fc1ccc(-c2ncn(C3CCNCC3)c2-c2ccnc(Nc3ccccc3)n2)cc1 [SB-238039],%Inh,PRKCI; 1 µM,53% and 34%
same,%Inh,PRKCQ; 1 µM,20% and 50%
same,%Inh,PRKD1; 1 µM,96.5% and 91.3%
same,%Inh,PRKD2; 1 µM,95.3% and 91.8%
same,%Inh,PRKD3; 1 µM,88% and 90.8%
same,%Inh,PRKG1; 1 µM,3% and 0%
same,%Inh,PRKG2; 1 µM,0% and 28%
same,%Inh,PRKR; 1 µM,0% and 3%
same,%Inh,PRKX,0%
same,%Inh,PRP4; 1 µM,32% and 0%
same,%Inh,PYK2; 1 µM,0% and 12%
same,%Inh,QSK,0%
same,%Inh,RAF1; 1 µM,18% and 8%
same,%Inh,RET; 1 µM,8% and 20%
same,%Inh,RIOK1; 1 µM,11% and 52%
same,%Inh,RIOK2,0%
same,%Inh,RIOK3; 1 µM,3% and 32%
same,%Inh,RIPK1; 1 µM,35% and 0%
same,%Inh,RIPK2; 1 µM,76% and 65%
same,%Inh,RIPK4; 1 µM,13% and 42%
Cc1nnc(-c2ccc3ncc(-c4ccc(S(C)=O)cc4)n3c2)o1 (centres unmarked),%Inh,PRKCI,0%
same,%Inh,PRKCQ,0%
same,%Inh,PRKD1,0%
same,%Inh,PRKD2,13%
same,%Inh,PRKD3,0%
same,%Inh,PRKG1,0%
same,%Inh,PRKG2,0%
same,%Inh,PRKR,0%
same,%Inh,PRKX,19%
same,%Inh,PRP4,2%
same,%Inh,PYK2,0%
same,%Inh,QSK,0%
same,%Inh,RAF1,49%
same,%Inh,RET,9%
same,%Inh,RIOK1,0%
same,%Inh,RIOK2,0%
same,%Inh,RIOK3,0%
same,%Inh,RIPK1,0%
same,%Inh,RIPK2,21%
same,%Inh,RIPK4,24%
CN(C1=C(c2ccccc2)C(=O)NC1=O)c1ccccc1 [SB-334860],%Inh,PRKCI,33%
same,%Inh,PRKCQ,7%
same,%Inh,PRKD1,0%
same,%Inh,PRKD2,14%
same,%Inh,PRKD3,25%
same,%Inh,PRKG1,0%
same,%Inh,PRKG2,16%
same,%Inh,PRKR,17%
same,%Inh,PRKX,2%
same,%Inh,PRP4,0%
same,%Inh,PYK2,0%
same,%Inh,QSK,0%
same,%Inh,RAF1,18%
same,%Inh,RET,0%
same,%Inh,RIOK1,0%
same,%Inh,RIOK2,4%
same,%Inh,RIOK3,0%
same,%Inh,RIPK1,30%
same,%Inh,RIPK2,44%
same,%Inh,RIPK4,20%
O=c1cc(N2CCOCC2)nc2n(Cc3cccc(C(F)(F)F)c3)ccn12 [GSK2297543],%Inh,PRKCI,4%
same,%Inh,PRKCQ,8%
same,%Inh,PRKD1,0%
same,%Inh,PRKD2,1%
same,%Inh,PRKD3,0%
same,%Inh,PRKG1,27%
same,%Inh,PRKG2,0%
same,%Inh,PRKR,8%
same,%Inh,PRKX,0%
same,%Inh,PRP4,22%
same,%Inh,PYK2,3%
same,%Inh,QSK,3%
same,%Inh,RAF1,5%
same,%Inh,RET,0%
same,%Inh,RIOK1,26%
same,%Inh,RIOK2,7%
same,%Inh,RIOK3,19%
same,%Inh,RIPK1,10%
same,%Inh,RIPK2,12%
same,%Inh,RIPK4,0%

# Source: paper PMC5540273 (PLoS ONE, 2017)
